Records with an inconclusive call do not appear. Activity calls are given as the source filed them. Calls come from the whole dose curve; as a rule, active = well fitted curve in the direction sought with a large enough effect; inconclusive = small, poorly fitted or top-dose-only effect, or another doubt; inactive = no such curve, though single readings can be large; an effect the other way counts as inactive or inconclusive.
Assays:
[1] = qHTS of pediatric cancer cell lines to identify multiple opportunities for drug repurposing: Confirmatory screen for NB1643 cells (AID 1347109); note: nearly all actives have a fitted effect of over 45% in size; note: potency is the fitted concentration of half-maximal effect
How it was run: (§1)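 Viability after 48 h compound treatment at 37C, 500-1,000 cells/well, read as ATP luminescence with CellTiter-Glo. Primary screens used 11-point (MIPE, 0.78 nM-46 µM) or 8-point (NPC, 0.59 nM-46 µM) final concentrations; follow-up screens used 11-point dilutions.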

[2] = qHTS of pediatric cancer cell lines to identify multiple opportunities for drug repurposing: Confirmatory screen for SK-N-MC cells (AID 1347111);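 note: cells exposed to compound for 48 h before the readout; nearly all actives have a fitted effect of over 70% in size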; note: potency is the fitted concentration of half-maximal effect
How it was run: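 SK-N-MC cells at 500-1,000 cells/well in growth media were pre-incubated 5 h, then exposed to compounds at 11-point dilutions for 48 h at 37 degrees C, 5% CO2. Viability was read as CellTiter-Glo luminescence.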

[3] = qHTS of pediatric cancer cell lines to identify multiple opportunities for drug repurposing: Confirmatory screen for BT-12 cells (AID 1347112); note: nearly all actives have a fitted effect of over 55% in size; note: potency is the fitted concentration of half-maximal effect
How it was run: as §1

[4] = qHTS of pediatric cancer cell lines to identify multiple opportunities for drug repurposing: Confirmatory screen for LAN-5 cells (AID 1347113); note: nearly all actives have a fitted effect of over 65% in size; note: potency is the fitted concentration of half-maximal effect
How it was run: as §1

[5] = qHTS of pediatric cancer cell lines to identify multiple opportunities for drug repurposing: Confirmatory screen for DAOY cells (AID 1347114); note: nearly all actives have a fitted effect of over 65% in size; note: potency is the fitted concentration of half-maximal effect
How it was run: (§2)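 Viability measured as metabolically active cells via CellTiter-Glo luminescence following 48 hours of compound exposure, 11-point dilutions in confirmatory testing. 500-1,000 cells/well plated 5 hours before dosing; controls were DMSO and 2.3 µM bortezomib.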

[6] = qHTS of pediatric cancer cell lines to identify multiple opportunities for drug repurposing: Confirmatory screen for NB-EBc1 cells (AID 1347115); note: nearly all actives have a fitted effect of over 45% in size; note: potency is the fitted concentration of half-maximal effect
How it was run: as §1

[7] = qHTS of pediatric cancer cell lines to identify multiple opportunities for drug repurposing: Confirmatory screen for SJ-GBM2 cells (AID 1347116); note: nearly all actives have a fitted effect of over 60% in size; note: potency is the fitted concentration of half-maximal effect
How it was run: as §2

[8] = qHTS of pediatric cancer cell lines to identify multiple opportunities for drug repurposing: Confirmatory screen for BT-37 cells (AID 1347117); note: nearly all actives have a fitted effect of over 55% in size; note: potency is the fitted concentration of half-maximal effect
How it was run: as §1

[9] = qHTS of pediatric cancer cell lines to identify multiple opportunities for drug repurposing: Confirmatory screen for MG 63 (6-TG R) cells (AID 1347119); note: nearly all actives have a fitted effect of over 55% in size; note: potency is the fitted concentration of half-maximal effect
How it was run: as §1

[10] = qHTS of pediatric cancer cell lines to identify multiple opportunities for drug repurposing: Confirmatory screen for control Hh wild type fibroblast cells (AID 1347121); note: nearly all actives have a fitted effect of over 70% in size; note: potency is the fitted concentration of half-maximal effect
How it was run: as §1

[11] = qHTS of pediatric cancer cell lines to identify multiple opportunities for drug repurposing: Confirmatory screen for U-2 OS cells (AID 1347122); note: nearly all actives have a fitted effect of over 65% in size; note: potency is the fitted concentration of half-maximal effect
How it was run: as §1

[12] = qHTS of pediatric cancer cell lines to identify multiple opportunities for drug repurposing: Confirmatory screen for Rh41 cells (AID 1347123);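 note: 48 h compound exposure; nearly all actives have a fitted effect of over 60% in size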; note: potency is the fitted concentration of half-maximal effect
How it was run: as §1

[13] = qHTS of pediatric cancer cell lines to identify multiple opportunities for drug repurposing: Confirmatory screen for RD cells (AID 1347124);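 note: cells exposed to compound for 48 h before viability readout; nearly all actives have a fitted effect of over 65% in size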; note: potency is the fitted concentration of half-maximal effect
How it was run: as §1

[14] = qHTS of pediatric cancer cell lines to identify multiple opportunities for drug repurposing: Confirmatory screen for Saos-2 cells (AID 1347127); note: nearly all actives have a fitted effect of over 60% in size; note: potency is the fitted concentration of half-maximal effect
How it was run: as §1

[15] = qHTS of pediatric cancer cell lines to identify multiple opportunities for drug repurposing: Confirmatory screen for A673 cells (AID 1347110); note: nearly all actives have a fitted effect of over 65% in size; note: potency is the fitted concentration of half-maximal effect
How it was run: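 Cells plated at 500-1,000/well were treated five hours later with multi-point dilutions up to 46 µM final. After two days, CellTiter-Glo was added and luminescence read.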

[16] = qHTS of pediatric cancer cell lines to identify multiple opportunities for drug repurposing: Confirmatory screen for TC32 cells (AID 1347118); note: nearly all actives have a fitted effect of over 65% in size; note: potency is the fitted concentration of half-maximal effect
How it was run: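 qHTS, TC32, 48 h drug treatment, CellTiter-Glo luminescence as a proxy for metabolically active cells; primary top concentration 46 µM (MIPE 11-pt, NPC 8-pt); confirmatory 11-pt.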

[17] = target: Furin (Homo sapiens) (UniProt P09958); assay: Furin counterscreen qHTS for Zika virus inhibitors (AID 1347149);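 note: purified recombinant full-length human furin enzyme at 5 nM; fluorescence gain from furin cutting a BOC-RVRR-AMC peptide substrate over 15 min; top concentration of the series differs between compounds; nearly all actives have a fitted effect of over 70% in size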
How it was run: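 Counterscreen measures cleavage of 2 microM BOC-RVRR-AMC, below its ~15 microM Km, by 5 nM full-length human furin at pH 7.0 after a 15-min compound preincubation. Inhibition derives from the 15-min fluorescence increase at 37C.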

Sequence of Furin (Homo sapiens) (P09958 whole entry, looked up): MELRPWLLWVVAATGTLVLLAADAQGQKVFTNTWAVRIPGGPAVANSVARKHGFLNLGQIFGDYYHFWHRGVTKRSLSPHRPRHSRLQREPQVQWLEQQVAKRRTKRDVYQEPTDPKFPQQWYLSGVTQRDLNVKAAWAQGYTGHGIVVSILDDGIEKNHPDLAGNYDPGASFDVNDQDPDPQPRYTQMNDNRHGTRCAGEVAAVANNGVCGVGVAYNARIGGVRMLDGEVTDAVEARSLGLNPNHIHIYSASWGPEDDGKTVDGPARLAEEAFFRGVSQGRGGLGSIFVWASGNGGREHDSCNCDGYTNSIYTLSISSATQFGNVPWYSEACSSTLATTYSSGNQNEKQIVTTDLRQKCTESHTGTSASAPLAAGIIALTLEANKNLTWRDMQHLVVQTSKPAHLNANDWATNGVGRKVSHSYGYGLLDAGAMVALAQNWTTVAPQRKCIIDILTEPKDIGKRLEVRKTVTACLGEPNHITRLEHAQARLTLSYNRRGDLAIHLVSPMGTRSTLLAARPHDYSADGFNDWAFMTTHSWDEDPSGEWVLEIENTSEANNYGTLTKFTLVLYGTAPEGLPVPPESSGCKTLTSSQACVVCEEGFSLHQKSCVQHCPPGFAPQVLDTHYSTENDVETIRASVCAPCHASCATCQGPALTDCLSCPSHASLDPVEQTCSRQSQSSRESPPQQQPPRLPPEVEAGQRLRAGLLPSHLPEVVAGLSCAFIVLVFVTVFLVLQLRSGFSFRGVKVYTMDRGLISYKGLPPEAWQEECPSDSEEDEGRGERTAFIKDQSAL

| Compound | Potency [1] | Potency [2] | Potency [3] | Potency [4] | Potency [5] | Potency [6] | Potency [7] | Potency [8] | Potency [9] | Potency [10] | Potency [11] | Potency [12] | Potency [13] | Potency [14] | Potency [15] | Potency [16] | Potency [17] |
| --- | --- | --- | --- | --- | --- | --- | --- | --- | --- | --- | --- | --- | --- | --- | --- | --- | --- |
| CC(C)N[C@@H]1CCn2c(=O)[nH]c3cccc(c32)[C@@H]1O | inactive | 18500 nM (active) | inactive | inactive | inactive | inactive | inactive | inactive | inactive | inactive | inactive | inactive | inactive | inactive |  |  |  |
| CC(C)(O)C=CC(=O)[C@](C)(O)[C@H]1[C@H](O)C[C@]2(C)[C@@H]3CC=C4[C@@H](C=C(O)C(=O)C4(C)C)[C@]3(C)C(=O)C[C@@]12C | 117 nM (active) | 147 nM (active) | 1310 nM (active) | 58.5 nM (active) | 165 nM (active) | 3290 nM (active) | 1650 nM (active) | 827 nM (active) | 117 nM (active) | 2610 nM (active) | 208 nM (active) | 208 nM (active) | 465 nM (active) | 147 nM (active) | 5220 nM (active) | 827 nM (active) |  |
| CO[C@H]1CCC(O[C@H]2C[C@H]([C@]3(C)CC[C@]4(C[C@H](O)[C@@H](C)[C@@H]([C@@H](C)C=C(C)C(=O)[C@H](C)C[C@H](C)C(=O)O)O4)O3)O[C@]3(O[C@@H]([C@H]4O[C@@](O)(CO)[C@H](C)C[C@H]4C)C[C@H]3C)[C@H]2C)O[C@H]1C (some centres not stated) | 2930 nM (active) |  | 2930 nM (active) | 2330 nM (active) | 20800 nM (active) |  |  |  | 2080 nM (active) |  | 5220 nM (active) | 1470 nM (active) | inactive |  | 1850 nM (active) |  |  |
| C[C@@H]1CC[C@@]2(OC1)O[C@H]1C[C@H]3[C@@H]4CC=C5C[C@@H](O[C@@H]6O[C@H](CO)[C@@H](O[C@@H]7O[C@@H](C)[C@H](O)[C@@H](O)[C@@H]7O)[C@H](O)[C@@H]6O[C@@H]6O[C@@H](C)[C@H](O)[C@@H](O)[C@@H]6O)CC[C@]5(C)[C@@H]4CC[C@]3(C)[C@@H]1[C@H]2C | 4140 nM (active) | 2330 nM (active) | 9270 nM (active) | 4650 nM (active) |  | 16500 nM (active) |  | 5220 nM (active) | 2610 nM (active) | 13100 nM (active) |  |  |  | 5220 nM (active) | 6570 nM (active) | 4140 nM (active) |  |
| CC(C)[C@]12O[C@@H]1[C@@H]1O[C@]13[C@]1(O[C@H]1C[C@@H]1C4=C(CC[C@@]13C)C(=O)OC4)[C@H]2O |  | 46.5 nM (active) | 36.9 nM (active) | 147 nM (active) | 208 nM (active) |  | 65.7 nM (active) | 36.9 nM (active) | 32.9 nM (active) | inactive | 73.7 nM (active) | 26.1 nM (active) | 52.2 nM (active) | 46.5 nM (active) | 92.8 nM (active) | 73.7 nM (active) |  |
| CC(C)(C)C(O)C(Oc1ccc(Cl)cc1)n1cncn1 (configuration not stated) | inactive | inactive | inactive |  | inactive | inactive | inactive | inactive | inactive | inactive | inactive | inactive | inactive | inactive | inactive | inactive |  |
| Cc1ccccc1-n1c(Cn2ncc3c(N)ncnc32)nc2cccc(C)c2c1=O | 522 nM (active) | 1040 nM (active) | 18500 nM (active) | 522 nM (active) | inactive |  | inactive | 293 nM (active) |  | inactive | inactive | inactive |  |  | inactive | 1850 nM (active) |  |
| CC=C(C)C(=O)N[C@@H](c1ccccc1)[C@@H](O)C(=O)O[C@H]1C[C@@]2(O)[C@@H](OC(=O)c3ccccc3)[C@@H]3[C@]4(OC(C)=O)CO[C@@H]4C[C@H](O)[C@@]3(C)C(=O)[C@H](OC(C)=O)C(=C1C)C2(C)C |  | 36.9 nM (active) |  | inactive |  |  |  | 52.2 nM (active) | 29.3 nM (active) | inactive |  |  |  | 41.4 nM (active) | 32.9 nM (active) |  |  |
| O=C(O)CCCOc1ccc(Cl)cc1Cl |  | 43400 nM (active) | inactive | inactive | inactive | 19400 nM (active) |  | inactive |  | inactive | inactive |  | inactive | inactive | inactive |  |  |
| Cc1[nH]nc2ccc(-c3cncc(OC[C@@H](N)Cc4c[nH]c5ccccc45)c3)cc12 | 737 nM (active) | 1470 nM (active) | 4140 nM (active) | 2330 nM (active) |  |  |  | 1650 nM (active) | 3290 nM (active) | 18500 nM (active) |  |  | inactive | 2610 nM (active) | 1470 nM (active) | 2330 nM (active) |  |
| CCCN1CCO[C@@H]2c3cc(O)ccc3OC[C@@H]21 | inactive |  |  | inactive | inactive | inactive | inactive |  | inactive | inactive | inactive | inactive | inactive |  | inactive |  |  |
| CCC(=O)OC1CCC2C3CCC4=CC(=O)CC[C@@]4(C)C3CC[C@]12C (some centres not stated) | inactive |  | inactive | inactive | inactive | inactive | inactive | inactive | inactive | inactive | inactive |  | inactive | inactive | inactive |  |  |
| O=c1[nH]c2ccc(Cl)cc2c(N[C@@H]2CN3CCC2CC3)c1-c1nc2ccccc2[nH]1 | 1310 nM (active) | 293 nM (active) | 13100 nM (active) | 1470 nM (active) | 9270 nM (active) | 522 nM (active) | 1040 nM (active) | 5850 nM (active) |  | 18500 nM (active) | 1310 nM (active) | 3690 nM (active) | 2330 nM (active) | 1310 nM (active) | 261 nM (active) | 465 nM (active) |  |
| Cc1c(C(=O)Nc2cccc(C(F)(F)F)c2)cc(-c2ccccc2)n1CCCN1CCOCC1 | 42700 nM (active) | 26900 nM (active) |  | 42700 nM (active) | 38000 nM (active) | 42700 nM (active) |  | 42700 nM (active) |  |  | 24000 nM (active) | 21400 nM (active) |  |  |  |  |  |
| CC(=O)[O][Hg][c]1ccccc1 | 1470 nM (active) | 827 nM (active) | 4650 nM (active) | 3290 nM (active) |  | 5850 nM (active) | 1170 nM (active) | 2330 nM (active) | 4140 nM (active) | 13100 nM (active) |  |  |  | 1170 nM (active) | 1040 nM (active) | 827 nM (active) |  |
| CS(=O)(=O)c1ccc(C(=O)C2C(=O)CCCC2=O)c([N+](=O)[O-])c1 | inactive |  | inactive | inactive | inactive | inactive | inactive | inactive | inactive | inactive | inactive | inactive | inactive | inactive | inactive | inactive |  |
| CC1=C(O)C(=O)C=C2C1=CC=C1[C@@]2(C)CC[C@@]2(C)[C@@H]3C[C@](C)(C(=O)O)CC[C@]3(C)CC[C@]12C | 2080 nM (active) | 1170 nM (active) | 3290 nM (active) | 1850 nM (active) | 1650 nM (active) | 2610 nM (active) | 2610 nM (active) | 4650 nM (active) | 2330 nM (active) | 4140 nM (active) | 928 nM (active) | 1470 nM (active) | 1170 nM (active) | 3290 nM (active) | 1310 nM (active) | 1310 nM (active) | inactive |
| CC[C@@H]1[C@@H](C)O[C@@](O)([C@@H](C)[C@H](O)[C@H](C)[C@H]2OC(=O)C=CC=C[C@@H](C)[C@@H]([C@@H](C)[C@@H](O)[C@H](C)[C@@]3(O)C[C@H](O[C@H]4C[C@H](O)[C@H](O)[C@H](C)O4)[C@H](CC)[C@@H](C)O3)OC(=O)C=CC=C[C@@H]2C)C[C@H]1O[C@H]1C[C@H](O)[C@H](O)[C@H](C)O1 | inactive | inactive | inactive | inactive |  |  | inactive | inactive |  | inactive | inactive |  | inactive | inactive |  | inactive |  |
